Bioassay records as filed in PubChem.
Lassa entry = qHTS for Inhibitors of binding or entry into cells for Lassa Virus. Lassa virus pseudotyped entry inhibition, cell-based qHTS. Potency, µM (doses to about 49.2 µM), for the others: at the highest dose activity change, negative = inhibition, usual class: inhibitors. hit rate 4.1% among 18,000. AID 720533, 2013
MARV entry inh = qHTS for Inhibitors of binding or entry into cells for Marburg Virus; Marburg virus pseudotype entry/binding inhibition, cell-based; Potency, µM (top dose mostly 49.2 µM), for inactives: at the top dose activity change, negative = inhibition, most hits filed as inhibitors; hit rate 6.5% among 18,000; AID 720532, 2013
Starred values were filed as active, the others as inactive; ! = a repeat was not active; [ ] = dose if it differs, or a comment. Sampled rows, rich in hits. Any-hit rate of the full collection: about 8%. Calls follow the shape of the full dose curve; tested in HEK293 cells. % is scaled to controls: 0 for no effect and ±100 for the full control effect; potency is read from the fitted curve at half-maximal effect.

Screening COc1ccc(NC(=O)c2ccc(-c3ccc(C)c4ccccc34)o2)cc1 returned Lassa entry 26.1% and MARV entry inh 14.3%.
Screening C(=C\c1ccccc1)/CN1CCN(CCOC(c2ccccc2)c2ccccc2)CC1 returned Lassa entry 31.6µM* and MARV entry inh 8.91µM*.
For CCOC(=O)[C@@]1([C@@H](NC(=O)OC)c2cccc(C)c2)CCCC1=O the results were Lassa entry 9.4%[8.59 µM] and MARV entry inh 26.0%[8.59 µM].
For COc1cc(C=O)ccc1O the results were Lassa entry -4.3% and MARV entry inh 0.1%.
CC1O[C@@H](OC2CC[C@@]3(C=O)C4CC[C@]5(C)C(C6=CC(=O)OC6)CC[C@@]5(O)C4CC[C@]3(O)C2)C(O)C(O)C1O (stereo partly specified) was read as Lassa entry 0.251µM* and MARV entry inh 0.199µM*.
CCCCCCC(=O)O[C@H]1CC[C@H]2[C@@H]3CC[C@H]4CC(=O)C=C(C)[C@]4(C)[C@H]3CC[C@]12C was read as Lassa entry inconclusive and MARV entry inh 19.5%.
Screening CN1CCN(C2CN(Cc3ccccc3)S(=O)(=O)C2)CC1 (stereo unspecified) returned Lassa entry 12.9% and MARV entry inh 20.9%.
Screening C[C@@H]1N[S+](=O)([O-])c2ccc(F)cc2O[C@H]1c1ccccc1 returned Lassa entry 9.4% and MARV entry inh inconclusive.
Screening COC(=O)C1(C(=O)OC)CC=CCc2ccccc2[C@H]1C[N+](=O)[O-] returned Lassa entry -7.8%[8.59 µM] and MARV entry inh 3.3%[8.59 µM].
COC(=O)CC=C[C@@H](C)[C@H](NC(=O)OC)c1ccccc1Br was read as Lassa entry 13.5%[8.59 µM] and MARV entry inh -28.9%[8.59 µM].
Screening CC1(C)C(O)CC(O)[C@]2(C)C1CC(O)[C@]1(C)C2CC[C@@]2(C)C(c3ccoc3)OC(=O)C3O[C@]312 (stereo partly specified) returned Lassa entry 2.1% and MARV entry inh inconclusive.
Screening NCc1ccc(-c2nc(-c3ccc(Cl)c(O)c3)c(-c3ccncc3)[nH]2)cc1 returned Lassa entry 20.4% and MARV entry inh inconclusive.
C=CCCCC=C(C)[C@H](OCc1ccc(OC)cc1)[C@H](CCC=C(C)C(N)=O)OC was read as Lassa entry -16.9%[8.59 µM] and MARV entry inh 10.3%[8.59 µM].
COc1cc(CN2CCOc3ccc(CN4CCC(O)(c5cccnc5)CC4)cc3C2)cc(OC)c1 was read as Lassa entry -18.3% and MARV entry inh 11.2µM*.
O=c1c(-c2ccccc2)c1-c1ccccc1 was read as Lassa entry 7.08µM* and MARV entry inh 14.1µM*.
For Cc1cc(/C=C/c2ccc3cc(N(C)C)ccc3[n+]2C)c(C)n1-c1ccccc1 the results were Lassa entry 10µM* and MARV entry inh inconclusive.
Screening C[N+](C)(C)CC#CCOC(=O)Nc1cccc(Cl)c1 returned Lassa entry -12.8% and MARV entry inh 2.7%.
CC(=O)Oc1cc2c(c(C)c1OC(C)=O)CC=C1[C@]3(C)CC[C@]4(C)CC[C@@](C)(C(=O)O)CC4[C@]3(C)CC[C@]12C (stereo partly specified) was read as Lassa entry 20µM* and MARV entry inh 11.2µM*.
For Cc1ccc(S(=O)(=O)/C=C/C#N)cc1 the results were Lassa entry 7.08µM* and MARV entry inh 2.82µM*.
COc1cc(/C=C/C(=O)O)ccc1O was read as Lassa entry -11.9% and MARV entry inh 7.6%.
For OC[C@H]1O[C@@H](n2cnc3c(NCc4ccccc4)ncnc32)[C@H](O)[C@@H]1O the results were Lassa entry inconclusive and MARV entry inh 28.2µM*.
CC(NCCC(c1ccccc1)c1ccccc1)c1ccccc1 (stereo unspecified) was read as Lassa entry inconclusive and MARV entry inh 11.2µM*.
`CCCCC1C(=O)N(c2ccccc2)N(c2ccc(O)cc2)C1=O` (stereo unspecified) gave Lassa entry inconclusive and MARV entry inh 47.6%[17.8 µM].
C=CCOC(=O)N[C@@H](c1coc2ccccc2c1=O)[C@@H](C)C=CCC(=O)OC was read as Lassa entry -10.6%[8.59 µM] and MARV entry inh -3.2%[8.59 µM].
For CCN1C(N(C)CCc2c[nH]c3ccccc23)=NC(c2cccc(C(F)(F)F)c2)C(C(=O)OC)=C1C (stereo unspecified) the results were Lassa entry -23.1%[8.59 µM] and MARV entry inh inconclusive.
For CN(C)CCOc1ccccc1Cc1ccccc1 the results were Lassa entry 10.1% and MARV entry inh inconclusive.
Screening CCC1/C=C/C=CCC(C)C(O)[C@@](C)(O)C(=O)C(C)C(O)C(C)C(=O)C(C)C(O)C(C)C=CC(=O)O[C@H]2C(C)C(CC1)O[C@]1(CCC(C)C(CC(C)O)O1)C2C (stereo partly specified) returned Lassa entry inconclusive and MARV entry inh 0.0794µM*.
For O=C(NC(CC1=CCCCC1)c1ccc2c(c1)OCO2)C(F)(F)F (stereo unspecified) the results were Lassa entry 26.8%[8.59 µM] and MARV entry inh 47.2%[8.59 µM].
For CCN1C(=O)NC(c2cccc(F)c2)C(C(C)=O)=C1C (stereo unspecified) the results were Lassa entry -12.0%[8.59 µM] and MARV entry inh inconclusive.
For COc1cc(C(CC2=C(c3ccccc3)Cc3ccccc32)NC(=O)C(F)(F)F)cc(OC)c1OC (stereo unspecified) the results were Lassa entry 21.0%[8.59 µM] and MARV entry inh 8.2%[8.59 µM].
For Oc1cc(Cl)ccc1Oc1ccc(Cl)cc1Cl the results were Lassa entry 25.1µM*! and MARV entry inh 35.5µM*!.
For Cc1ccccc1-c1nc(NC2CCNCC2)c2ccccc2n1 the results were Lassa entry 8.6% and MARV entry inh 8.91µM*.
`Nc1nc(N)c2nc(CNc3ccc(C(=O)N[C@@H](CCC(=O)O)C(=O)O)cc3)cnc2n1` gave Lassa entry 1.8% and MARV entry inh -5.4%.
`O=S(=O)(c1cccc2c(I)cccc12)N1CCCNCC1` gave Lassa entry inconclusive and MARV entry inh 11.2µM*.
Screening O=C(CC(=O)c1ccccc1)c1ccccc1 returned Lassa entry 59.2% and MARV entry inh 34.6%.
Screening CCN1C(=NCCc2c[nH]c3ccccc23)NC(c2ccccc2)C(C(=O)OC)=C1C (stereo unspecified) returned Lassa entry 8.5%[8.59 µM] and MARV entry inh inconclusive.
For Clc1ccccc1-c1nccc(-n2ccnc2)n1 the results were Lassa entry 0.2% and MARV entry inh -6.8%.
CC(C)COCC(CN(Cc1ccccc1)c1ccccc1)N1CCCC1 (stereo unspecified) was read as Lassa entry 14.1µM*! and MARV entry inh 6.31µM*.
Screening CC(C)[C@H]1COc2cc(Br)ccc2S(=O)(=O)N1C(=O)c1ccc(F)cc1F returned Lassa entry -4.9% and MARV entry inh 25.7%.
Screening C[C@@H]1O[C@H](O[C@H]2C[C@@H](O)[C@@]3(CO)[C@H]4[C@@H](O)C[C@]5(C)[C@@H](C6=CC(=O)OC6)CC[C@]5(O)[C@H]4CC[C@]3(O)C2)[C@@H](O)[C@H](O)[C@@H]1O returned Lassa entry 3.16µM* and MARV entry inh inconclusive.
`C=C[C@@]1(C)CCC=C2C(=O)CCC[C@H]21` gave Lassa entry -27.4%[8.59 µM] and MARV entry inh inconclusive.
For O=C(OC[C@H]1O[C@](O)(COC(=O)c2cccnc2)[C@@H](OC(=O)c2cccnc2)[C@@H]1OC(=O)c1cccnc1)c1cccnc1 the results were Lassa entry -8.4% and MARV entry inh 3.0%.
